From the supplement of paper PMC9492666

Tests used:
HCC1937 = assay: relative cell viability, compound alone, vs DMSO (fraction of DMSO control); higher = less growth inhibition; conditions: 72 h
MDA-MB-231 = assay: as above; conditions: 72 h
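Further: viability read out with the CCK-8 kit in 96-well plates, screening a set of 303 compounds acting on lipid metabolism targets.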

Compound: COc1cc(N(C)C)cc(CN(C)CCc2ccc([N+](=O)[O-])cc2)c1O [CDC25 Phosphatase Inhibitor I]
- relative cell viability (HCC1937): 0.966
- relative cell viability (MDA-MB-231): 0.976

Compound: CC(C)(C)c1ccc(-c2nc3ccccc3[nH]2)cc1
- relative cell viability (HCC1937): 0.728
- relative cell viability (MDA-MB-231): 0.612

Compound: CC1=C(/C=C/C(C)=C/C=C/C(C)=C/C=C/C=C(C)/C=C/C=C(C)/C=C/C2=C(C)C(=O)[C@@H](O)CC2(C)C)C(C)(C)C[C@H](O)C1=O [Astaxanthin]
- relative cell viability (HCC1937): 1.01
- relative cell viability (MDA-MB-231): 1.13

Compound: NC(N)=NN=Cc1cccc(Cl)c1Cl [Raphin1]
- relative cell viability (HCC1937): 0.818
- relative cell viability (MDA-MB-231): 0.72

Compound: NC(CO)C(=O)O (racemic) [DL-Serine]
- relative cell viability (HCC1937): 0.683
- relative cell viability (MDA-MB-231): 0.77

Compound: CC(C)(Oc1ccc(Cl)cc1)C(=O)O [Clofibric acid]
- relative cell viability (HCC1937): 1.24
- relative cell viability (MDA-MB-231): 0.825

Compound: O=C(O)C(=O)Nc1sc2c(c1C(=O)O)CCNC2
- relative cell viability (HCC1937): 1.01
- relative cell viability (MDA-MB-231): 0.872

Compound: CCC(CC)CC1(C(=O)Nc2ccccc2SC(=O)C(C)C)CCCCC1 [Dalcetrapib]
- relative cell viability (HCC1937): 1.35
- relative cell viability (MDA-MB-231): 1.06

Compound: CC(=O)O[C@H](CC=C(C)C)C1=CC(=O)c2c(O)ccc(O)c2C1=O [Acetyl shikonin]
- relative cell viability (HCC1937): 1.08
- relative cell viability (MDA-MB-231): 1.06

Compound: O=C1C(SCCO)=C(SCCO)C(=O)c2ccccc21
- relative cell viability (HCC1937): 0.777
- relative cell viability (MDA-MB-231): 0.875

Compound: O=C(c1ccc(-c2nc3ccc(F)cc3o2)cc1)N1CCN(C(=O)C2(O)CC2)CC1
- relative cell viability (HCC1937): 0.831
- relative cell viability (MDA-MB-231): 0.918

Compound: O=C(O)CC[C@H](O)C(=O)O [L-2-Hydroxyglutaric acid disodium]
- relative cell viability (HCC1937): 1.04
- relative cell viability (MDA-MB-231): 1

Compound: CC(=O)c1c(C)cc2cccc(O)c2c1O [Nepodin]
- relative cell viability (HCC1937): 0.75
- relative cell viability (MDA-MB-231): 0.797

Compound: CCCc1c(-c2ccccc2)[nH]n(-c2ccccn2)c1=O [APX-115 free base]
- relative cell viability (HCC1937): 0.838
- relative cell viability (MDA-MB-231): 0.835

Compound: CN1CC(O)C2=C/C(=N/NC(N)=O)C(=O)C=C21 (stereo unspecified) [Carbazochrome]
- relative cell viability (HCC1937): 0.793
- relative cell viability (MDA-MB-231): 0.871

Compound: COc1cc(N2CCN(C)CC2)ccc1Nc1ncc2c(n1)N(C1CCC1)C(=O)N(c1c(C)cccc1C)C2
- relative cell viability (HCC1937): 0.817
- relative cell viability (MDA-MB-231): 0.767

Compound: C=CC[S+]([O-])C[C@H](N)C(=O)O (stereo partly specified) [Alliin]
- relative cell viability (HCC1937): 1
- relative cell viability (MDA-MB-231): 1.04

Compound: CCc1ccc(N(CC(C)C)S(=O)(=O)c2ccc(OCC3CCOCC3)c(CO)c2)cc1
- relative cell viability (HCC1937): 0.954
- relative cell viability (MDA-MB-231): 0.939

Compound: CC(C)=CCC[C@](C)(O[C@@H]1O[C@H](CO)[C@@H](O)[C@H](O)[C@H]1O)[C@H]1CC[C@]2(C)[C@@H]1[C@H](O)C[C@@H]1[C@@]3(C)CC[C@H](O[C@@H]4O[C@H](CO)[C@@H](O)[C@H](O)[C@H]4O[C@@H]4O[C@H](CO)[C@@H](O)[C@H](O)[C@H]4O)C(C)(C)[C@@H]3CC[C@]12C [Ginsenoside Rd]
- relative cell viability (HCC1937): 0.834
- relative cell viability (MDA-MB-231): 0.896

Compound: Cc1c(C(=O)Nc2ccc(CO)cc2)nnn1Cc1ccc(Cl)c(Cl)c1
- relative cell viability (HCC1937): 0.975
- relative cell viability (MDA-MB-231): 0.95

Compound: CN(CCOc1ccc(CC2SC(=O)NC2=O)cc1)c1ccccn1 (stereo unspecified) [Rosiglitazone]
- relative cell viability (HCC1937): 1.43
- relative cell viability (MDA-MB-231): 0.969

Compound: O=C(OC(C(F)(F)F)C(F)(F)F)N1CCC(C(O)(c2ccc3c(c2)OCO3)c2ccc3c(c2)OCO3)CC1
- relative cell viability (HCC1937): 1.06
- relative cell viability (MDA-MB-231): 0.855

Compound: CCc1ccc(CCOc2ccc(CC3SC(=O)NC3=O)cc2)nc1 (stereo unspecified) [Pioglitazone]
- relative cell viability (HCC1937): 1.17
- relative cell viability (MDA-MB-231): 0.843

Compound: O=C(NCCS(=O)(=O)c1ccc(C(F)(F)F)cn1)c1ccc(Cl)cc1
- relative cell viability (HCC1937): 0.749
- relative cell viability (MDA-MB-231): 0.901

Compound: COc1cc([C@@H]2Oc3c(O)cc([C@H]4Oc5cc(O)cc(O)c5C(=O)[C@@H]4O)cc3[C@H]2CO)ccc1O [Silychristin]
- relative cell viability (HCC1937): 1.04
- relative cell viability (MDA-MB-231): 1.02

Compound: CSc1ccc(C(=O)/C=C/c2cc(C)c(OC(C)(C)C(=O)O)c(C)c2)cc1 [Elafibranor]
- relative cell viability (HCC1937): 1.57
- relative cell viability (MDA-MB-231): 1.06

Compound: CCN(CC)c1ccc(C=NNC(=O)c2ccncc2)c(O)c1
- relative cell viability (HCC1937): 0.4
- relative cell viability (MDA-MB-231): 0.624

Compound: CC(C)(Oc1ccc(CCNC(=O)c2ccc(Cl)cc2)cc1)C(=O)O [Bezafibrate]
- relative cell viability (HCC1937): 0.628
- relative cell viability (MDA-MB-231): 0.823

Compound: O=C(Nc1cccnc1)N1CCC(Cc2cccc(Oc3ccc(C(F)(F)F)cn3)c2)CC1
- relative cell viability (HCC1937): 1.14
- relative cell viability (MDA-MB-231): 1.01

Compound: CC(c1cc2ccccc2s1)N(O)C(N)=O (stereo unspecified) [Zileuton]
- relative cell viability (HCC1937): 1.21
- relative cell viability (MDA-MB-231): 0.906

Compound: CN(C(=O)n1cnc(-c2ccc[n+]([O-])c2)c1)C1CCCCC1
- relative cell viability (HCC1937): 0.65
- relative cell viability (MDA-MB-231): 0.934

Compound: Cc1nc(-c2nc(-c3ccc(OC(F)(F)F)cc3)no2)nn1Cc1cccc(N2CCC(S(C)(=O)=O)CC2)c1
- relative cell viability (HCC1937): 0.93
- relative cell viability (MDA-MB-231): 0.775

Compound: Cc1nc(Nc2cnn(C3CCNCC3)c2)nc2c1N(C)C(=O)c1cc3ccccc3cc1N2C
- relative cell viability (HCC1937): 0.354
- relative cell viability (MDA-MB-231): 0.49
